Hit rate of the full screen: of about 330,000 compounds, about 670 (0.2%) were called active. Only a selection was taken, and actives are over-represented in it overall. Unmarked numbers belong to inactive results.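 How the source made its calls: active means activity change below a set negative limit, meaning inhibition stronger than a set level (cut at about -70% in these data); inconclusive means activity change between two set negative limits; inactive means the rest.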

The text below walks through data of PubChem BioAssay AID504810 (National Center for Advancing Translational Sciences (NCATS), 2011).
On the % scale 0 is the no-effect control and ±100 the full control effect.

Chain of Thyrotropin receptor (Homo sapiens) (P16473 whole entry, looked up): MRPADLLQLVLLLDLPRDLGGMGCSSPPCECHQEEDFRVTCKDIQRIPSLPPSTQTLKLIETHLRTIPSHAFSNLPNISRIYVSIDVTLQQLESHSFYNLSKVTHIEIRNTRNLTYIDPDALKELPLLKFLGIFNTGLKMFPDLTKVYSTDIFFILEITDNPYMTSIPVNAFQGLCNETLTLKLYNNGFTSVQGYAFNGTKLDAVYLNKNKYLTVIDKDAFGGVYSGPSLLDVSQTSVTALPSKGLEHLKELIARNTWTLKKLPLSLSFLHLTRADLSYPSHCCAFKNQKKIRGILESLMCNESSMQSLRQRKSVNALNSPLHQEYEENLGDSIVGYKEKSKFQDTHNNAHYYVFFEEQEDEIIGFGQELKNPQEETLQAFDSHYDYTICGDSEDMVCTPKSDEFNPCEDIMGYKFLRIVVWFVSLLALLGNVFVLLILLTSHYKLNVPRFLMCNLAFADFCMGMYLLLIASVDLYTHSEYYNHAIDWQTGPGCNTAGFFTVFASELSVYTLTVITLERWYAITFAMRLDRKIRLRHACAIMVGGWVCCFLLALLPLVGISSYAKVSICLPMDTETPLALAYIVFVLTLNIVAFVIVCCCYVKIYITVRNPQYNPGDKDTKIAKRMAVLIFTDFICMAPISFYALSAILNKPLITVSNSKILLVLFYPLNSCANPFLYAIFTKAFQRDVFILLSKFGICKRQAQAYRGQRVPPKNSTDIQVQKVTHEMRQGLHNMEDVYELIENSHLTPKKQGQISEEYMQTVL

For the assay, the target named is Thyrotropin receptor (Homo sapiens) (UniProt P16473). The experiment in a line: Antagonists of the Thyroid Stimulating Hormone Receptor: HTS campaign. The note with it: TSHR-expressing cells, TSH-stimulated cAMP HTRF, 2 h; at 11.5 µM; active compounds read low. The text has this:
The thyroid-stimulating hormone receptor (TSHR) is a member of the 7 trans-membrane-spanning receptor (7TMR) family of cell surface receptors. TSHR-mediated hyperthyroidism is important in thyroid pathology. The development of small molecule antagonists of TSHR may lead to therapeutic approaches for TSHR-mediated hyperthyroidism caused by constitutively activating mutations or stimulating auto-antibodies associated with Graves' disease. Graves' disease is the leading cause of hyperthyroidism and is caused by autoantibodies that stimulate TSHR (TsAbs) causing thyroid growth and unregulated overproduction of thyroid hormones and existing treatments have liabilities (agranulocytosis). In addition, TSHRs are known to be expressed in multiple extrathyroidal tissues including bone, brain, kidney, testis, fat and cells of the immune system but the role of the TSHR in these tissues is not clear. Therefore, TSHR antagonists/inverse agonists could be used as probes of extrathyroidal TSHR function. Finally, TSHR inverse agonists, which are a subclass of antagonists that inhibit agonist-independent (or basal or constitutive) TSHR signaling, could be used to inhibit TSH-independent signaling in patients with recurrent or metastatic thyroid cancer who are receiving thyroid hormone to suppress TSH. In collaboration between scientist from the NCGC and the NIDDK, a miniaturized HTRF high-throughput screen was developed. It's a cell based assay, where an anti cAMP antibody contains a fluorescent cryptate tag (excitation 337 nm; emission 620 nm) and the acceptor is cAMP-d2 (excitation 620 nm; emission 665 nm). When antibody and cAMP-d2 interact and are excited by a 337 nm light, a FRET occurs resulting in emission at 665 nm. The assay is competition between cAMP-d2 and cAMP (from the cell lysate). The homogeneous protocol allows for one step dispense after stimulation that is automation friendly. NIH Chemical Genomics Center [NCGC] NIH Molecular Libraries Probe Centers Network [MLPCN] MLPCN Grant: MH090855-01 Assay Submitter (PI): Marvin Gerhengorn
1. 3ul of 200 TSHR freshly harvested cells/well are dispensed into a 1536 TC-treated white solid bottom plate. 2. Through pintool addition, 23nl of compounds and control in 100% DMSO are added to the plate. 3. Then 1ul of EC80 TSH (4nM final) is added to the plate. 4. Assay is incubated at 37 deg C for 2 hours. 5. 2ul of cAMP antibody diluted 1:20 in lysis buffer is added. 6. Immediately following, 2ul of d2 diluted 1:20 in HBSS is added seperately. 7. The assay is incubated for 30 minutes at ambient room temperature. 8. The result is obtained by using a ViewLux read-out with HTRF settings.
On the technique in general: Time-resolved FRET reads energy transfer from a long-lived donor to a nearby acceptor.
`Cc1ccc(S(=O)(=O)n2cnc3ccccc32)c(C)c1`: the activity change, negative = inhibition is 2.16%.

For `COc1ccc(S(=O)(=O)N2CCN(C)CC2)c(C)c1`, the activity change, negative = inhibition is -0.476%.

With `CCCCCCCCc1c(O)nc(-n2[nH]c(C)c(CCO)c2=O)[nH]c1=O`, the activity change, negative = inhibition was 7.75%.

Regarding `CC(C)c1ccc(NC(=S)NC2CC3C=CC2C3)cc1` (centres undefined), the activity change, negative = inhibition is -4.5%.

On to `CN(C(=O)C1CCN(c2ncnc3c2nc2n3CCCCC2)CC1)C1CCCCC1`, for which the activity change, negative = inhibition was 1.35%.

In the case of `COc1ccc(CNC(=O)c2nnn(CC(=O)Nc3cc(C)cc(C)c3)c2N)cc1`, the activity change, negative = inhibition is 5.35%.

Turning to `Cn1cc(CCC(=O)NCc2ccc3c(c2)OCO3)c2ccccc21`, the activity change, negative = inhibition is 5.66%.

On to `Cc1cc(C)c2c(-c3ccc(F)cc3)c(C#N)c(=O)n(C)c2n1`, for which the activity change, negative = inhibition is -4.99%.

Regarding `C=CC1(C)CC(=O)C2(O)C(C)(O1)C(OC(C)=O)C(O)C1C(C)(C)CCC(O)C12C` (centres undefined), the activity change, negative = inhibition is 107%.

`CNC(=S)N1CCC(NC(=O)C(Cc2ccc(F)cc2)NC(C)=O)CC1` (centres undefined): the activity change, negative = inhibition is -6.46%.

As to `CNC(=O)C1CCN(S(=O)(=O)c2c(C)noc2/C=C/c2cccc(C)c2)CC1`, the activity change, negative = inhibition is 9.08%.

With `Cc1cc2occ(CC(=O)NNC(=O)c3ccccc3F)c2cc1C`, the activity change, negative = inhibition was 3.48%.

As for `O=C(O)CCn1cc(/C=C/C(=O)c2ccc(Cl)cc2)c(-c2cccc(Br)c2)n1`, the activity change, negative = inhibition was -11.6%.

As for `NC(=O)COC(=O)c1cc(S(=O)(=O)N2CCN(c3ccccc3)CC2)ccc1Cl`, the activity change, negative = inhibition is -4.47%.

For the molecule `CCOC(=O)C1(Cc2ccccc2C)CCCN(C(=O)CN2C(=O)CSC2=O)C1` (centres undefined), the activity change, negative = inhibition is 28.6%.

As to `O=C(CSc1nc(-c2ccccc2)cs1)Nc1cccc([N+](=O)[O-])c1`, the activity change, negative = inhibition is -78.8% (active).

As for `Cc1cc(C)c(C#N)c(SCC(=O)Nc2ccccc2)n1`, the activity change, negative = inhibition was 1.53%.

As for `O=C(CCN1C(=O)C2C3CCC(C3)C2C1=O)Nc1ccc(Cl)cc1Cl` (centres undefined), the activity change, negative = inhibition was 1.9%.

As for `Cc1cccc(NC(=O)c2ccc(S(=O)(=O)N(C)c3ccccc3)cc2)n1`, the activity change, negative = inhibition was -19.5%.

`CCN(c1ccccc1)S(=O)(=O)c1cc(C(=O)NCc2ccccn2)ccc1C`: the activity change, negative = inhibition was 0.209%.

As for `Cc1ccc(S(=O)(=O)NCCCn2ccnc2)cc1C(=O)NC(C)C`, the activity change, negative = inhibition was -0.615%.

As to `COc1cccc(NC(=O)CC(c2ccc(OC(C)C)cc2)c2ccccc2OC)c1` (centres undefined), the activity change, negative = inhibition is -14.4%.

Turning to `COc1cccc(NC(=O)C2CCCN(c3ncnc4c3nc3n4CCCCC3)C2)c1` (centres undefined), the activity change, negative = inhibition is -12.1%.

As to `Cc1ccc(CN2CCNC(=O)C2CC(=O)NCc2csc(C(C)C)n2)cc1` (centres undefined), the activity change, negative = inhibition was 12.6%.

In the case of `Cc1ccc(S(=O)(=O)N(C)c2ccc(OCC(=O)NC3=NCCS3)cc2)cc1`, the activity change, negative = inhibition is 26.8%.

In the case of `Cc1cc(C(=O)N/N=C/c2cc([N+](=O)[O-])cc(C)c2O)n[nH]1`, the activity change, negative = inhibition was 13.9%.

Regarding `Cc1ccc2cc(C)c(N3CCN(c4ccc(F)cc4)CC3)nc2c1`, the activity change, negative = inhibition was 12.4%.

For `CN(C)c1ccc(S(=O)(=O)NCC(=O)NCC2CCCCC2)cc1[N+](=O)[O-]`, the activity change, negative = inhibition was 6.75%.

As to `Cc1cc(CNC(=O)c2cccc([N+](=O)[O-])c2)c2ccccc2n1`, the activity change, negative = inhibition is -9.8%.

On to `COc1ccc(/C=C/C(=O)OCC(=O)NC2CCCCCC2)cc1OC`, for which the activity change, negative = inhibition is -8.81%.

For the molecule `O=C1NC2(CCCCCC2)C(=O)N1CCS(=O)(=O)Oc1ccccc1`, the activity change, negative = inhibition is -2.81%.

As to `Cc1cccc(C(=O)NNC(=O)CSc2nnc(C(C)C)n2C)c1`, the activity change, negative = inhibition is 2.38%.

Regarding `CC(=O)c1nn(-c2cccc(Br)c2)cc1C(=O)c1cccc2ccccc12`, the activity change, negative = inhibition is 7.96%.

As to `Nc1ncnc2c1c(I)cn2[C@@H]1C[C@H](N)[C@@H](O)[C@H]1O`, the activity change, negative = inhibition was -18%.

As for `COc1ccc(NC(=O)CN2C(=O)COc3ccc(S(=O)(=O)N4CCOCC4)cc32)cc1`, the activity change, negative = inhibition is -2.02%.

As to `Cc1sc2ncn(CC(=O)NCCCC(=O)NCc3ccc(F)cc3)c(=O)c2c1C`, the activity change, negative = inhibition was -97.7% (active).

Regarding `CCNC(=O)NC(=O)C(C)OC(=O)C1CCN(S(=O)(=O)c2ccccc2F)CC1` (centres undefined), the activity change, negative = inhibition was 15.3%.

For `CCc1nn(CC(=O)N2CCN(c3cc(C)ccc3C)CC2)c(=O)c2cc3occc3n12`, the activity change, negative = inhibition is 12.8%.

Regarding `NC(=O)C1(N2CCCCC2)CCN(C(=O)c2ccc(C#Cc3ccccc3)o2)CC1`, the activity change, negative = inhibition is -75.1% (active).

For `CS(=O)(=O)N(CC(=O)N/N=C/c1ccccn1)c1ccc(Oc2ccccc2)cc1`, the activity change, negative = inhibition is -9.31%.

In the case of `CC1(C)NC(=O)N(CC(=O)N2CCN(S(=O)(=O)c3ccccc3F)CC2)C1=O`, the activity change, negative = inhibition was 1.38%.

As to `CN(c1ccccc1)S(=O)(=O)c1cc(C(=O)OCC(=O)N2CCN(C(=O)c3ccco3)CC2)ccc1Cl`, the activity change, negative = inhibition is -10.1%.

Turning to `Cc1cc(C)c2oc(C(=O)Nc3ccc(S(=O)(=O)Nc4nccc(C)n4)cc3)cc(=O)c2c1`, the activity change, negative = inhibition is -137% (active).

As for `CC(=O)Nc1ccc(NC(=O)CN2C(=O)COc3ccc(S(=O)(=O)N4CCCCC4)cc32)cc1`, the activity change, negative = inhibition is 0.648%.
